# Assay results: PubChem BioAssay (NCATS)
# Records with an inconclusive call do not appear. Active and inactive are the calls of the source. The call rests on the fitted dose curve; in most records, active means well fitted inhibition curve with a large enough effect; inconclusive means small, poorly fitted or top-dose-only effect; inactive means flat fitted curve, though single readings scatter.
# Target: Calcium and integrin-binding protein 1 (Homo sapiens) (UniProt Q99828)
# Assay: Primary qHTS for Identification of Calcium Integrin Binding Protein 1 (CIB1) Competitor (AID 1508620);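 further: GST tagged CIB1 binding a fluorescein labelled alphaIIb integrin peptide tracer; top concentration of the series differs between compounds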
# Conditions: CIB1-GST / FITC-alphaIIb peptide fluorescence polarization; series mostly up to 57.7 µM; activity change, negative = inhibition: at the top concentration
# Outline: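 CIB1-GST (1 uM final) and compound incubated 15 min at room temperature before adding FITC-alphaIIb peptide tracer (100 nM final). Competition for binding read by fluorescence polarization (ex 480, em 540) after another 15 min at room temperature.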
# On the % scale 0 is the no-effect control and ±100 the full control effect.
# Calcium and integrin-binding protein 1 (Homo sapiens), sequence (Q99828 whole entry, looked up): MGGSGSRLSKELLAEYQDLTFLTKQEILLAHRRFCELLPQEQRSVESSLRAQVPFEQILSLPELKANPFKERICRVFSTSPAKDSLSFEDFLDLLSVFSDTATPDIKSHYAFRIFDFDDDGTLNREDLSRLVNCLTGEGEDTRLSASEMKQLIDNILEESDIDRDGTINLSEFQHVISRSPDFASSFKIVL
row,Structure (SMILES),"activity change, negative = inhibition"
1,CCCNS(=O)(=O)Nc1ncnc(OCCOc2ncc(Br)cn2)c1-c1ccc(Br)cc1,-7.8% (inactive)
2,CCc1cnn2c(NCc3ccc[n+]([O-])c3)cc(N3CCCC[C@@H]3CCO)nc12,1.98% (inactive)
3,CC(=O)OC[C@@H]1O[C@@H](n2ccc(=O)[nH]c2=O)[C@H](OC(C)=O)[C@H]1OC(C)=O,-3.46% (inactive)
4,Cc1ccc(O)c(C(CCN(C(C)C)C(C)C)c2ccccc2)c1 (stereo not given),-0.202% (inactive)
5,C=CCNc1c(O)cc2c(O)c1C[C@@H](C)C[C@H](OC)[C@@H](O)[C@@H](C)C=C(C)[C@H](OC(N)=O)[C@@H](OC)C=CC=C(C)C(=O)N2,-2.5% (inactive)
6,N=c1ccn2c(n1)O[C@H]1[C@@H](O)[C@@H](CO)O[C@H]12,1.67% (inactive)
7,CON=C(C(=O)N[C@@H]1C(=O)N2C(C(=O)O)=C(CSC(=O)c3ccco3)CS[C@H]12)c1csc(N)n1,-6.84% (inactive)
8,O=[N+]([O-])c1cn2c(n1)OC[C@@H](OCc1ccc(OC(F)(F)F)cc1)C2,-2.59% (inactive)
9,N#CC(=C(N)Sc1ccc(N)cc1)c1ccccc1C(F)(F)F,-0.736% (inactive)
10,COc1cc(C[C@@H](CO)[C@H](CO)Cc2ccc(O)c(OC)c2)ccc1O,-1.7% (inactive)
